From PubChem BioAssay AID504415 (Broad Institute, 2011)
Entries with a potency or affinity are not part of this list. Records with an inconclusive call do not appear. Unmarked numbers belong to inactive results.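 Rule for the calls: active = compound lowering the signal whose fitted half-maximal concentration is at most ten times its top tested dose; inconclusive = flat curve with 30 to 70% loss, or poor fit; inactive = the rest.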

Test: Mcl1-dependent cancer cell viability – HMC-1-8 cells, luminescence, dry powder, selectivity assay for A1 inhibitor project, dose response (AID 504415)
Details: HMC-1-8 (Mcl1-dependent) viability, Glo luminescence, 24 h; series mostly up to 35 µM; activity change, negative = viability loss: at the top concentration

SMILES	activity change, negative = viability loss [%]
O=c1oc2ccccc2c(Cl)c1[N+](=O)[O-]	23.9
Cn1c(=O)c([N+](=O)[O-])c(Oc2ccccc2)c2ccccc21	12.5
Cc1ccc(Nc2c([N+](=O)[O-])c(=O)oc3ccccc23)cc1	10.5
CCOC(=O)N1CCN(c2c([N+](=O)[O-])c(=O)n(C)c3ccccc23)CC1	8.34
Cc1ccc(Nc2c([N+](=O)[O-])c(=O)n(C)c3ccccc23)cc1	5.87
